For 63 molecules, residual activity results are on record in ChEMBL document CHEMBL2218924, “A broad activity screen in support of a chemogenomic map for kinase signalling research and drug discovery” (Biochem J, 2013).

Experiment [1] deals with G protein-coupled receptor kinase 5 (Homo sapiens) (UniProt P34947). To be noted: at 1 µM.
Experiment [2] addresses G protein-coupled receptor kinase 6 (Homo sapiens) (UniProt P43250). To be noted: at 1 µM.

Chain of G protein-coupled receptor kinase 6 (Homo sapiens) (P43250 whole entry, looked up): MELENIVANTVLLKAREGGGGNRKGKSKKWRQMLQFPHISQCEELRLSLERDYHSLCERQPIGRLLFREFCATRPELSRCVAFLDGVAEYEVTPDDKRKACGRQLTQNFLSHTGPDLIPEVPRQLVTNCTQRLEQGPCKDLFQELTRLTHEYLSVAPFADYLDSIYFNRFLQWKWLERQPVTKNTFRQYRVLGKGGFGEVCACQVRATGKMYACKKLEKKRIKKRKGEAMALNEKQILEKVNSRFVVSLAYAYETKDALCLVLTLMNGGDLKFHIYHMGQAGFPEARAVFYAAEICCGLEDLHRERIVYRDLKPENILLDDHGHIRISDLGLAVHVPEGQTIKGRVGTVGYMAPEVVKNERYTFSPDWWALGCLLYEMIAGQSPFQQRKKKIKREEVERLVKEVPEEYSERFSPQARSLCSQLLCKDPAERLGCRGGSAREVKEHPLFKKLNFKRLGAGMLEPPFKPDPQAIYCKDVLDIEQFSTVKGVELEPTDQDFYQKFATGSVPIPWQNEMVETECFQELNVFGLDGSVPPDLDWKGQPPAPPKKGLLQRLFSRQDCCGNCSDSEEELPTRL
Chain of G protein-coupled receptor kinase 5 (Homo sapiens) (P34947 whole entry, looked up): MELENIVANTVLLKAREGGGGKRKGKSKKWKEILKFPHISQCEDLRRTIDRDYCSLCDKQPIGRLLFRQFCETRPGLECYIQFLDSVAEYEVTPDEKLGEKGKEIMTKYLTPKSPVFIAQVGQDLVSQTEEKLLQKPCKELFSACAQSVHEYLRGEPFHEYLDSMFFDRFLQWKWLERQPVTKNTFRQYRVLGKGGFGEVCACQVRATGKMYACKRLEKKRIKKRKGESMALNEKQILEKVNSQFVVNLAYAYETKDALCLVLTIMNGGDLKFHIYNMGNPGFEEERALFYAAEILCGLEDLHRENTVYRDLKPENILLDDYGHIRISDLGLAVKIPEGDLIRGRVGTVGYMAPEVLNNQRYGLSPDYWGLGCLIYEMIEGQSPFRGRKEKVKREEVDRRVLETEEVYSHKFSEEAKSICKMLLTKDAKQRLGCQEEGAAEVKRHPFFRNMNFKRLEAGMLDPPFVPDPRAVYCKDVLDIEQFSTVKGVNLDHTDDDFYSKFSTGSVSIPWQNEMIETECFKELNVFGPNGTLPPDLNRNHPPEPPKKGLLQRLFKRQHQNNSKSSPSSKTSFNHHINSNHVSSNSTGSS

`O=[N+]([O-])c1ccc(-c2nc(-c3ccc(F)cc3)c(-c3ccncc3)[nH]2)cc1`: the results for the residual activity in experiment [1] and in experiment [2] were 101% and 102%, respectively. For `O=c1cc(-c2cccc3c2Sc2ccccc2S3)oc(N2CCOCC2)c1`, in that order: 99% and 100%. The matching figures for `Cn1cnc2cc3c(Nc4cccc(Br)c4)ncnc3cc21`: 109% and 97%. Consider `COc1cc2nccc(Oc3ccc(NC(=S)NC(=O)c4ccccc4C)cc3)c2cc1OC`, for which the figures for the residual activity in experiment [1] and in experiment [2] were 98% and 87%, respectively. For `COc1ccc(C(=O)Nc2sc3c(c2C(N)=O)CCCC3)cc1OC`, in that order: 91% and 90%. Consider `Cc1cccc(-c2[nH]c(C(C)(C)C)nc2-c2ccc3c(c2)OCO3)n1`, for which the residual activity was determined as 105% in experiment [1] and 103% in experiment [2]. For `O=C1C(Cl)=C(N2C(=O)CCC2=O)C(=O)c2ccccc21`, in that order: 98% and 88%. The matching figures for `CC(C)n1cnc2/c(=N/c3cccc(Cl)c3)nc(NCCO)[nH]c21`: 92% and 90%. The matching figures for `O=C1NC(=O)/C(=C\c2ccc3nccnc3c2)S1`: 103% and 90%. With `Nc1ncnc2[nH]nc(Nc3ccc(F)cc3)c12`, the residual activity in experiment [1] was 103%; in experiment [2], 97%. The matching figures for `Oc1ccc(-c2nc(-c3ccc(F)cc3)c(-c3ccncc3)[nH]2)cc1`: 109% and 109%.

As for `Cc1nc(-c2ccccc2)c(-c2ccncc2)o1`, the residual activity amounted to 104% in experiment [1] and 103% in experiment [2].

In the case of `Ic1cccc(CSc2nnc(-c3ccncc3)o2)c1`, the residual activity in experiment [1] and in experiment [2] was 89% in each case. As to `CC(C)[C@H](CO)Nc1nc(Nc2cc(N)cc(Cl)c2)c2ncn(C(C)C)c2n1`, the residual activity in experiment [1] turned out to be 89%; in experiment [2], 90%.

Consider `O=C(NC(NC(=S)Nc1ccc(F)c([N+](=O)[O-])c1)C(Cl)(Cl)Cl)C(c1ccccc1)c1ccccc1` (stereo not drawn), for which the residual activity in experiment [1] is 90%; in experiment [2] it was 100%. For `Oc1c2ccccc2c2c3c(cccc13)N=N2`, in that order: 84% and 87%. For the molecule `CC(C)n1cnc2c(NCc3ccccc3)nc(NCCCO)nc21`, the residual activity in experiment [1] was 101%; in experiment [2] it was 96%. The matching figures for `CC#CC(=O)Nc1cc2c(Nc3ccc(F)c(Cl)c3)ncnc2cn1`: 100% and 95%. Consider `COc1ccc(S(=O)(=O)N(CCO)c2ccccc2CN(C)C/C=C/c2ccc(Cl)cc2)cc1`, for which the residual activity in experiment [1] came out at 97%; in experiment [2], 91%. As to `O=C1c2ccccc2-[n+]2ccc3c([nH]c4ccccc43)c21`, the residual activity was determined as 91% in experiment [1] and 88% in experiment [2]. For `Cn1cc(/C=C2\C(=O)Nc3ccc(S(N)(=O)=O)cc32)c2ccccc21`, in that order: 62% and 96%.

On to `O=C1Nc2cc(Br)ccc2/C1=C1/Nc2ccccc2/C1=N\O`, for which the residual activity in experiment [1] and in experiment [2] was 89% in each case. For the molecule `O=C(CCCc1ccc(-c2ccccc2F)cc1)Nc1ccc(O)cc1`, the residual activity in experiment [1] and in experiment [2] was 101% in each case. With `CNc1cc2c(Nc3cccc(Br)c3)ncnc2cn1`, the values for the residual activity in experiment [1] and in experiment [2] were 109% and 95%, respectively.

In the case of `Oc1ccc(Nc2nc(-c3ccc(Cl)cc3)cs2)cc1`, the figures for the residual activity in experiment [1] and in experiment [2] were 102% and 103%, respectively.

`CCCC(=O)Oc1ccc2[nH]c(C(=O)c3cc4ccccc4[nH]3)cc2c1`: the residual activity came out at 104% in experiment [1] and 93% in experiment [2]. The matching figures for `O=C1Nc2ccc(Br)cc2/C1=C\c1cc2c([nH]1)CCCC2`: 104% and 102%. The matching figures for `O=c1c(-c2ccc(F)cc2)c(-c2ccncc2)[nH]n1-c1ccc(Cl)cc1`: 101% and 99%. For `COc1cccc(-c2cc(=O)c3ccccc3o2)c1N`, in that order: 100% and 99%. As to `Nc1cccc(-c2cc3c(Oc4cccc(O)c4)ncnc3[nH]2)c1`, the residual activity is 92% in experiment [1] and 93% in experiment [2]. Regarding `NC(=O)Nc1sc(-c2ccc(F)cc2)cc1C(N)=O`, the residual activity in experiment [1] was determined as 93%; in experiment [2], 85%. The matching figures for `COc1cc2ncnc(N3CCN(C(=O)Nc4ccc(Oc5ccccc5)cc4)CC3)c2cc1OC`: 95% and 85%.

In the case of `Cc1cc2ncc(-c3ccccc3)nc2cc1C`, the residual activity in experiment [1] was found to be 106%; in experiment [2], 95%. Consider `CC[n+]1c(/C=C/N(C)c2ccccc2)n(-c2ccccc2)c2ccc(-c3nc4ccccc4s3)cc21`, for which the residual activity in experiment [1] stood at 108%; in experiment [2] it was 101%. On to `CC(C)(C)c1nc2c3ccc(F)cc3c3c(=O)[nH]ccc3c2[nH]1`, for which the residual activity was found to be 72% in experiment [1] and 59% in experiment [2]. In the case of `COc1cc2ncnc(Nc3ccc(NC(=O)c4ccccc4)cc3)c2cc1OC`, the residual activity in experiment [1] was 105%; in experiment [2] it was 111%. For `Oc1n[nH]c2nnc(-c3c(-c4ccccc4)nn4ccccc34)cc12`, in that order: 87% and 83%.

Turning to `CC(=O)O/N=C1\C(=C2\C(=O)Nc3cc(Br)ccc32)Nc2ccccc21`, the residual activity in experiment [1] turned out to be 98%; in experiment [2], 86%. Turning to `C[C@@H](N)[C@H]1CC[C@H](C(=O)Nc2ccncc2)CC1`, the residual activity turned out to be 92% in experiment [1] and 106% in experiment [2]. The matching figures for `Cc1ccc(S(=O)(=O)/C=C/C#N)cc1`: 96% and 92%. Consider `O=C1Nc2ccc(Cl)cc2/C1=C/c1cc(Cl)c(O)c(Cl)c1`, for which, in experiment [2], the residual activity was 90%.

Take `c1ccc2c(-c3ccncc3)c[nH]c2c1`: the residual activity in experiment [1] came out at 98%; in experiment [2] it was 87%. As for `CCN(CC)C(=O)c1ccc(Nc2nc(OCC3CCCCC3)c3nc[nH]c3n2)cc1`, the residual activity in experiment [2] worked out at 97%. In the case of `Nc1n[nH]c2nc3ccccc3nc12`, the results for the residual activity in experiment [1] and in experiment [2] were 98% and 93%, respectively. For the molecule `N#CC(C#N)=C(N)/C(C#N)=C/c1ccc(O)cc1`, the residual activity in experiment [2] turned out to be 94%. On to `c1ccc(-c2n[nH]cc2-c2ccnc3ccccc23)nc1`, for which the residual activity in experiment [1] came out at 103%; in experiment [2], 96%. `Cc1ccc(NC2=CC(=O)c3sc(C)nc3C2=O)cc1`: the values for the residual activity in experiment [1] and in experiment [2] were 93% and 96%, respectively.

For `O=C1NC(=O)C(c2c[nH]c3ccccc23)=C1c1c[nH]c2ccccc12`, the residual activity in experiment [2] was found to be 98%. For `NCCNc1ncc(C(N)=O)c(Nc2cccc(C(F)(F)F)c2)n1`, the residual activity in experiment [1] was 105%; in experiment [2], 100%. For `O=c1cc(N2CCOCC2)oc2c1ccc1ccccc12`, in that order: 103% and 96%. For `CC(=O)c1ccc(N2CCOCC2)cc1O`, the residual activity was 105% in experiment [1] and 95% in experiment [2]. The matching figures for `O=C(O)c1ccc2c3c1cccc3c(=O)n1c3ccccc3nc21`: 95% and 100%. With `Cc1cc(Nc2nc(-c3ccccc3)nc3ccccc23)n[nH]1`, the residual activity in experiment [2] came to 76%.

Regarding `O=C1NC(=O)c2cc(Nc3ccc(F)cc3)c(Nc3ccc(F)cc3)cc21`, the residual activity in experiment [1] worked out at 104%; in experiment [2], 85%. With `COc1ccc(Cl)cc1NC(=O)Nc1cc(C)nc2ccccc12`, the residual activity in experiment [2] came to 98%. Turning to `N#Cc1c(NC(=O)c2cccc3ccccc23)sc2c1CCCC2`, the residual activity in experiment [2] stood at 98%. Still for that read-out and setting: to `O=C(O)/C=C/c1cc(Br)c(Br)c(Br)c1Br` belongs 99%; to `O=C(c1ccccc1)c1ccc(N2CCOCC2)cc1O`, 96%. As to `CCOC(=O)c1c(C)[nH]c(/C=C2\C(=O)Nc3ccccc32)c1C`, in experiment [2], the residual activity is 98%. On the same count and under the same terms, to `CCN1/C(=C/C(C)=O)Sc2ccc(OC)cc21` belongs 100%; to `Nc1ncnc2c1cnn2-c1ccccc1`, 93%. The same measure, in the same setting: next, `NC(=O)c1ccc(-c2nc(-c3ccc4c(c3)OCCO4)c(-c3ccccn3)[nH]2)cc1`: 95%. `O=C1NC(=O)c2c1c1c3ccccc3[nH]c1c1[nH]c3cc(Br)ccc3c21`: the residual activity in experiment [1] and in experiment [2] was 102% in each case.
